# Bioassay records from PubChem BioAssay.
# In the library only some 1.8% were active in any assay of this set; here they are far more common.
# Myeloid diff MLP: promotes myeloid progenitor differentiation; ER-HoxA9 myeloid progenitors, lysozyme-GFP differentiation, flow cytometry; calls only at 10 µM; hit rate 1% among 360,000; AID 624256;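 active = normalized GFP-positive differentiation at or above the plate's own cutoff, the solvent-only control mean plus 3 SD; inconclusive = no clear call, values can overlap the other calls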;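 note: cells exposed to compound for four days before flow analysis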
# Granule exo inh: blocks lytic granule exocytosis; TALL-104 LAMP-1 surface exposure, flow cytometry; cells stimulated with thapsigargin and PMA; inhibition, % at 10 µM; hit rate 0.66% among 360,000;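 active = inhibition above about 55%, limit read from the data; inconclusive = no clear call, values can overlap the other calls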
# ABCB6 inh MLPCN: blocks the human ABCB6 transporter; AID 602162; fluorescence ratio to DMSO, % at 10 µM; hit rate 0.19% among 360,000; Q9NP58; K562-ABCB6 porphyrin accumulation, flow cytometry, 1 h; stronger effect = lower value;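 active = fluorescence ratio to DMSO below 75%, the collection mean minus 3 SD; inconclusive = too few cells collected in the well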;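 note: signal is porphyrin accumulated inside mitochondria; 100% equals median channel fluorescence of DMSO control wells; lower ratio means ABCB6 inhibition with less porphyrin fluorescence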
# * marks the source's active call; other numbers are inactive results; i = inactive; ? = inconclusive; . = not tested or not shown; + = active, no number.
SMILES,Myeloid diff MLP,Granule exo inh,ABCB6 inh MLPCN
COc1ccc(-c2cc(NC=O)c3ncc(-c4cccc(C(=O)NCCN(C)C)c4)n3c2)cc1,+,8,109
Cn1c(NCCCO)nc2c1c(=O)n(Cc1ccccc1F)c(=O)n2C,i,-6,100
CCOC(=O)c1ccc(-c2ccc(/C=N/NC(=O)c3cncc(Br)c3)o2)cc1,i,36,99
COc1ccc(C2=CC3=C(Br)C(=O)C(C)(OC(=O)c4ccco4)C(=O)C3=CO2)cc1 (centres undefined),+,0,104
CC(C)(C)OC(=O)N1CCC(C(=O)N[C@@H](Cc2ccccc2)C(=O)O)(c2ccccc2)CC1,i,0,97
CC(C)[C@H](NC(=O)C1(c2ccccc2)CCN(C(=O)OC(C)(C)C)CC1)C(=O)O,+,2,105
O=C1CSC(=S)N1N=Cc1ccc2c(c1)OCO2,i,5,94
Cc1cc(C)nc(NC(=O)c2c(F)c(F)c(F)c(C(=O)Nc3cc(C)cc(C)n3)c2F)c1,i,6,98
COc1cccc(/C=C/C(=O)OCC(=O)NC2CCCCCC2)c1,i,5,86
O=[N+]([O-])/C=C/c1c(OCc2ccccc2)ccc2ccccc12,i,78*,106
O=C(/C=C/c1ccco1)Oc1cc(Br)cc(/C=N/NC(=O)c2ccccc2O)c1,?,78*,97
COc1ccc(OC)c(C(C[N+](=O)[O-])c2c(C)cc3ccccn23)c1 (centres undefined),?,75*,104
COc1ccc(-c2nn(-c3ccccc3)cc2/C=C2/SC(=S)N(Cc3ccco3)C2=O)c(C)c1,i,3,96
Cc1sc2ncnc(N3CCN(Cc4ccccc4)CC3)c2c1-c1ccccc1,i,63*,96
COC(=O)c1ccccc1NC(=O)c1cnn2c(C)cc(C)nc12,i,0,104
Cc1ccc(-n2nc3c([n+]2[O-])CCc2c-3no[n+]2[O-])cc1,+,-1,99
COc1ccc2c(C(=O)c3ccc(C)cc3)n(Cc3ccc(C(N)=O)cc3)[n+]([O-])c2c1,i,-10,93
Cn1cccc1C1CCCN1CC(=O)Nc1ccc(F)c(F)c1F (centres undefined),i,-2,93
O=C(CCn1c(=O)[nH]c2ccccc2c1=O)NCCSCc1ccccc1,i,-2,94
S=C(NCc1ccco1)Nc1ccc(Cl)cn1,i,-4,97
CC(C)Oc1ccc(CNC(=O)Cn2ccc3cc(S(=O)(=O)N4CCCC4)ccc32)cc1,i,-3,99
CC(C)c1ccc(NC(=O)CN2C(=O)NC(C)(C3CC3)C2=O)cc1 (centres undefined),i,3,99
O=C(COc1ccccc1)NCC(=O)Nc1cccc(S(=O)(=O)NC2=NCCC2)c1,i,0,99
Cc1sc2ncnc(N3CCN(CCOc4ccc(Cl)cc4)CC3)c2c1C,+,3,98
COC(=O)CCCn1cc(CN(C)C2CN(Cc3cn(CCCC(=O)OC)nn3)S(=O)(=O)C2)nn1 (centres undefined),i,-1,93
SMILES,Myeloid diff MLP,Granule exo inh,ABCB6 inh MLPCN
C=CCSc1nc(N)c(C#N)c(-c2ccc(C)cc2)c1C#N,+,4,100
COc1ccccc1-[n+]1c(C)cc(/C=C2\Sc3ccccc3N2C)cc1C,.,45,399
Cc1cccc(NC(=O)CN2CCN(C(=O)c3cc(C4CC4)nn3-c3ccccc3)CC2)c1C,+,0,90
COc1ccc(CCn2c(=N)c(C(=O)NCC3CCCO3)cc3c(=O)n4ccccc4nc32)cc1 (centres undefined),?,-4,97
CCN(CC(=O)Nc1c(F)cccc1F)C(=O)C1CCN(S(=O)(=O)c2ccccc2C(=O)OC)CC1,i,2,100
Cn1c(SCCN2CCCCC2)nnc1-c1ccccc1Br,i,-1,96
Oc1ccc2ccccc2c1/C=N/Nc1ccccc1,i,7,108
O=C(NCCn1cc(SCc2ccc(F)cc2)c2ccccc21)c1ccccc1F,+,14,94
COCCNC(=S)N(CCc1c(C)[nH]c2ccc(F)cc12)Cc1cccs1,i,5,96
CN(C)CCCC(=O)c1ccc2c(c1)OCO2,i,1,104
CC(=O)c1cccc(NC(=O)CSc2nc(=O)n(CCCN3CCOCC3)c3c2CCC3)c1,i,1,95
O=C1N=C(N2CCN(c3ccccc3)CC2)S/C1=C/c1cccs1,i,-3,102
Cc1ccc(-n2c(SCC(=O)c3c(N)n(C)c(=O)n(C)c3=O)nc3sc4c(c3c2=O)CCCC4)c(C)c1,+,4,101
CC(=O)NCCC(=O)N1CCCC(N2CCN(c3cccc(Cl)c3)CC2)C1 (centres undefined),i,6,104
CC1(Cc2cc(Cl)ccc2C(F)(F)F)C(=O)Nc2cc(C(F)(F)F)ccc21 (centres undefined),i,-9,97
CC(C)CN1CCN(C(=O)COC(=O)c2ccc(S(C)(=O)=O)c([N+](=O)[O-])c2)CC1,+,-5,107
